Data taken from PubChem BioAssay (NCATS).
“And” between values parts separate entries of the source, which are not always exact repeats. Equal values may be shown once. Inconclusive results are not listed. The source made the active and inactive calls. Unless noted, calls come from the whole dose curve; as a rule, active = well fitted curve in the direction sought with a large enough effect; inconclusive = small, poorly fitted or top-dose-only effect, or another doubt; inactive = no such curve, though single readings can be large; an effect the other way counts as inactive or inconclusive.

Key:
[1] = qHTS assay for small molecule antagonists of peroxisome proliferator-activated receptor delta signaling (AID 588535; active = well fitted inhibition curve with a large enough effect in the signal ratio, with a control signal flat, not every such curve was filed as active; the % refers to the signal ratio;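 for max response: cells co-treated with a PPAR-delta agonist as stimulator during compound exposure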); settings: HEK293T PPARd-UAS-bla, beta-lactamase FRET ratio, 18 h; 460 nm channel
In short: (§1)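 Titrations were run on PPAR-delta-UAS-bla HEK293T cells in charcoal/dextran-stripped serum, incubated 18 h at 37 C. CCF4 fluorescence (460/530 nm) after 2 h RT; Hill equation yields IC50 and maximal response.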

[2] = biological target: Peroxisome proliferator-activated receptor delta (Homo sapiens) (UniProt Q03181); assay: as above
Sequence of Peroxisome proliferator-activated receptor delta (Homo sapiens) (Q03181 whole entry, looked up): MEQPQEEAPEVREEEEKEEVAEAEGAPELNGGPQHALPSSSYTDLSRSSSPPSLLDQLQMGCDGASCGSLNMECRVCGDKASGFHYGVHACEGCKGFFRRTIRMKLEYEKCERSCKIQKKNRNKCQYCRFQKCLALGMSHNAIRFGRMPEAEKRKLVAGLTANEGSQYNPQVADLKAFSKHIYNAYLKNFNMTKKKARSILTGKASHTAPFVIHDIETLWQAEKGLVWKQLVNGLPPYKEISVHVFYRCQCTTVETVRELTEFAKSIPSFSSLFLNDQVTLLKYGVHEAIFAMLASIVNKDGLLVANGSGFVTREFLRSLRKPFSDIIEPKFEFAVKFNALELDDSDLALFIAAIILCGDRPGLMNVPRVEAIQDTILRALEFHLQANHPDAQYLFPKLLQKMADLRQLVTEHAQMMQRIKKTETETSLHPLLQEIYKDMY
In short: as §1

[3] = biological target: Vitamin D3 receptor (Homo sapiens) (UniProt P11473); assay: qHTS assay for small molecule antagonists of vitamin D receptor signaling (AID 588541; calls by dose curve;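 note: receptor activated by calcitriol during compound treatment; series mostly up to about 77 µM; % is set by controls: 0 for no effect and ±100 for the full control effect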)
Sequence of Vitamin D3 receptor (Homo sapiens) (P11473 whole entry, looked up): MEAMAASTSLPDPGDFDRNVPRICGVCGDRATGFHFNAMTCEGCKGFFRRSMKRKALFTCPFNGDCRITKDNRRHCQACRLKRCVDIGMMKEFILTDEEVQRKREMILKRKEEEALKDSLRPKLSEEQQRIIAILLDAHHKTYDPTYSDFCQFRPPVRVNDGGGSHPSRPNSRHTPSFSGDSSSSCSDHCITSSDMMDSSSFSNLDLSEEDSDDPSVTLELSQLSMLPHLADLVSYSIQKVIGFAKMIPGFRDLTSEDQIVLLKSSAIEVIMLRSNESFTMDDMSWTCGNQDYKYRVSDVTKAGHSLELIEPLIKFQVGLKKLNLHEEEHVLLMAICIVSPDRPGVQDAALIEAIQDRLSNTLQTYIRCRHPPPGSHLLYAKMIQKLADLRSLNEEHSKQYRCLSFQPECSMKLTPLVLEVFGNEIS
In short: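 Antagonist-mode beta-lactamase reporter assay: HEK293T VDR-UAS-bla cells were exposed to titrated compound alongside 1-alpha,25-dihydroxyvitamin D3 at 3 nM final for 16 h. Values were normalized to the 50 nM agonist control and DMSO basal, with IC50 and efficacy from Hill equation fits.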

[4] = biological target: Vitamin D3 receptor (Homo sapiens) (UniProt P11473); assay: qHTS assay for small molecule agonists of vitamin D receptor signaling (AID 588543; calls by dose curve;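 note: 0% = DMSO basal and 100% = reference agonist control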)
In short: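 VDR-UAS-bla HEK293T cells, 2000/well, 2% charcoal-stripped FBS; compound titration 16 h at 37 C; CCF4 beta-lactamase ratio read. Normalized to 50 nM 1-alpha,25-dihydroxyvitamin D3 (100%) and DMSO; Hill fit gives EC50, efficacy.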

[5] = biological target: Thyroid hormone receptor beta (Homo sapiens) (UniProt P10828); assay: qHTS assay for small molecule agonists of thyroid hormone receptor beta signaling (AID 588545; calls by dose curve)
Sequence of Thyroid hormone receptor beta (Homo sapiens) (P10828 whole entry, looked up): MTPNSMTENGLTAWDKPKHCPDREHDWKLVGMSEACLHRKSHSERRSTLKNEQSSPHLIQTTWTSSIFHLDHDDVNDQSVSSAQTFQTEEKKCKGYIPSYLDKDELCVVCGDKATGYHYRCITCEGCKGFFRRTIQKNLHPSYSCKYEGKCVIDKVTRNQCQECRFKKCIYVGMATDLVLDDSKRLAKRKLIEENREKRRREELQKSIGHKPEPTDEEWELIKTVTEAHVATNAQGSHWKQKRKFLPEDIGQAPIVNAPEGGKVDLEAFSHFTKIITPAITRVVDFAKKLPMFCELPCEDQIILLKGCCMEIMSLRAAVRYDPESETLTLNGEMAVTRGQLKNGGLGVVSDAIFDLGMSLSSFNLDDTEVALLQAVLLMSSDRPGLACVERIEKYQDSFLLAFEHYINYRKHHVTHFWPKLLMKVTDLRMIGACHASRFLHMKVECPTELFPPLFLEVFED
In short: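 In this cell-based screen, titrated compounds act on HEK 293 cells held in medium with 2% charcoal/dextran FBS, NEAA and pyruvate for 18 hrs at 37 C. Responses are expressed relative to T3 (10 nM) as 100% and basal DMSO as 0%.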

[6] = qHTS assay for small molecule antagonists of retinoid X receptor alpha signaling (AID 588546; active = well fitted inhibition curve with a large enough effect in the signal ratio, with a control signal flat, not every such curve was filed as active; the % refers to the signal ratio;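 note: cells stimulated with 9-cis-retinoic acid as agonist; % is set by controls: 0 for no effect and ±100 for the full control effect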); settings: HEK293T RXRa-UAS-bla, beta-lactamase ratio, antagonist mode; measured here: W530 green channel, cytotoxicity proxy
In short: (§2)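 Beta-lactamase reporter inhibition, read as CCF4 fluorescence ratio (ex 405, em 460/530 nm) after 2 h at RT. HEK293T UAS-bla cells, 2500/well, were stimulated with 9-cis-RA at 500 or 100 nM final alongside test compound for 18 h at 37 C.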

[7] = biological target: Retinoic acid receptor RXR-alpha (Homo sapiens) (UniProt P19793); assay: as above; settings: HEK293T RXRa-UAS-bla, beta-lactamase ratio, antagonist mode
Sequence of Retinoic acid receptor RXR-alpha (Homo sapiens) (P19793 whole entry, looked up): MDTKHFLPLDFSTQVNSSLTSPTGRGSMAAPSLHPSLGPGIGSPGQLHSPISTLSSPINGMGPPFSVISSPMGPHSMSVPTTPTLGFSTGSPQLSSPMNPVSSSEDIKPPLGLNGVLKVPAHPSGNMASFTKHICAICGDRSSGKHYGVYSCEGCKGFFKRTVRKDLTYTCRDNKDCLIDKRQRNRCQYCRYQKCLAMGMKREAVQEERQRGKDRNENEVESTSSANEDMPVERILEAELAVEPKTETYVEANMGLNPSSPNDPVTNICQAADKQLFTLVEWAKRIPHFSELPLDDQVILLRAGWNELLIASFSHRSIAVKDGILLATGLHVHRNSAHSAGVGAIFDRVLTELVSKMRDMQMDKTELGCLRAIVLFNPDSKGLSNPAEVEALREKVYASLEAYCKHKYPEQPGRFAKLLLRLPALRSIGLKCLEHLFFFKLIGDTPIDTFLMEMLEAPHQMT
In short: as §2

[8] = biological target: Thyroid hormone receptor beta (Homo sapiens) (UniProt P10828); assay: qHTS assay for small molecule antagonists of thyroid hormone receptor beta signaling (AID 588547; active = well fitted inhibition curve with a large enough effect in the signal ratio, with a control signal flat, not every such curve was filed as active; the % refers to the signal ratio;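 note: cells stimulated with 0.4 nM T3 agonist during compound exposure; series mostly up to about 77 µM; % is set by controls: 0 for no effect and ±100 for the full control effect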); settings: TR-UAS-bla HEK293, beta-lactamase ratio, antagonist mode, 18 h
In short: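 Inhibition of T3-driven (0.4nM final) beta-lactamase reporter activity was measured over 0.59 nM to 92 uM compound after 18 h at 37 C. The cells were GripTite HEK293 TR-UAS-bla in charcoal/dextran-stripped serum, with CCF4 ratio read-out and IC50 from Hill fits.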

[9] = biological target: Voltage-gated inwardly rectifying potassium channel KCNH2 (Homo sapiens) (UniProt Q12809); assay: qHTS Assay for Small Molecule Inhibitors of the Human hERG Channel Activity (AID 588834);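 note: top concentration of the series differs between compounds; % is set by controls: 0 for no effect and ±100 for the full control effect; lower thallium flux fluorescence means stronger hERG block; nearly all actives have a fitted effect of over 50% in size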
Sequence of Voltage-gated inwardly rectifying potassium channel KCNH2 (Homo sapiens) (Q12809 whole entry, looked up): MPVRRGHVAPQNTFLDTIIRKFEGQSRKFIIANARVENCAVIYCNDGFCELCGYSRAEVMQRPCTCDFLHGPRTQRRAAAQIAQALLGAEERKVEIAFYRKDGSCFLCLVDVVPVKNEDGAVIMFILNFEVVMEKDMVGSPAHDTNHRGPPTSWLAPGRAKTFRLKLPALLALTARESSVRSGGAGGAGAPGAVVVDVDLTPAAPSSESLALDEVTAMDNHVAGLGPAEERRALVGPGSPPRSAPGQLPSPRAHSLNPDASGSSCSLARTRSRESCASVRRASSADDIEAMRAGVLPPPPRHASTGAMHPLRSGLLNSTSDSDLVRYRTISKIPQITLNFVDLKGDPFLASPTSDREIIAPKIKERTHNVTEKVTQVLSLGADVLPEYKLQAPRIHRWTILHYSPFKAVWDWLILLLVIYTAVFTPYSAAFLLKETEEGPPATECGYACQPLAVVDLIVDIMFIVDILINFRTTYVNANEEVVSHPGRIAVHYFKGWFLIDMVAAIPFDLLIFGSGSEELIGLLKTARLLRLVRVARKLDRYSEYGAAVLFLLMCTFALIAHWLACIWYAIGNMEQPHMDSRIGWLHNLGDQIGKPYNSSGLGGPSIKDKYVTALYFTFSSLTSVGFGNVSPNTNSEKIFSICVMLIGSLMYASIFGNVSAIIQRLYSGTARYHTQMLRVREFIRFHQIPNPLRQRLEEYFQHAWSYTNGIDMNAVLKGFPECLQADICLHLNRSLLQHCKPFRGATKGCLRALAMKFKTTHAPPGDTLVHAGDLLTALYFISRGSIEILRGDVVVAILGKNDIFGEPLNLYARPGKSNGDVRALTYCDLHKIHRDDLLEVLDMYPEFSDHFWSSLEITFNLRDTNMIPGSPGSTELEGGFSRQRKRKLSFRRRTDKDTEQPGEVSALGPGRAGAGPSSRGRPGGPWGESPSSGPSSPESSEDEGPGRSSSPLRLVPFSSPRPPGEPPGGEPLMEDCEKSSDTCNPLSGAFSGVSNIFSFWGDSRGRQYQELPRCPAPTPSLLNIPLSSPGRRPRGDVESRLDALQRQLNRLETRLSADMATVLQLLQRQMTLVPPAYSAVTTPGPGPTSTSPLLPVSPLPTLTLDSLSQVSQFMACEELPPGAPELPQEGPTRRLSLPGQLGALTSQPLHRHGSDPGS
In short: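 Thallium serves as surrogate for K+ influx through BacMam-delivered hERG in U2OS cells. Compounds are added for about 10 minutes after dye loading; stimulation buffer then starts flux, monitored kinetically on FDSS.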

[10] = qHTS assay for small molecule agonists of the antioxidant response element (ARE) signaling pathway (AID 651741; active = well fitted activation curve with a large enough effect in the signal ratio; the % refers to the signal ratio; note: potency is the fitted concentration of half-maximal effect)
In short: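 Beta-lactamase reporter under ARE control in HepG2 cells, 2,000 per well, was induced by 16 h compound treatment at 37 C. Read-out was fluorescence from LiveBLAzer B/G FRET substrate after 2 h at room temperature.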

[11] = qHTS assay for small molecule activators of the p53 signaling pathway (AID 651743; active = well fitted activation curve with a large enough effect in the signal ratio, not every such curve was filed as active; the % refers to the signal ratio; note: series mostly up to about 92 µM; % of control where 0% means no effect); settings: HCT-116 p53RE-bla, beta-lactamase FRET ratio, 16 h; stronger effect = higher value
In short: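 After 16 hours compound treatment at 37 C, HCT-116 cells stably expressing p53RE-driven beta-lactamase were loaded with LiveBLAzer B/G FRET substrate for 2 hours at room temperature. Fluorescence intensity served as the p53 activation read-out.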

[12] = qHTS assay for small molecule activators of the nuclear factor-kappa B (NF-kB) signaling pathway (AID 651749; active = well fitted activation curve with a large enough effect in the signal ratio; the % refers to the signal ratio; note: series mostly up to about 77 µM; % of control where 0% means no effect); settings: NF-kB-bla ME-180 cells, beta-lactamase FRET ratio, 16 h; stronger effect = higher value
In short: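 Activation measured after 16 hr compound treatment at 37C, 5% CO2, of 2,000 ME-180 cells/well stably expressing an NF-kB response element–driven beta-lactamase reporter, via FRET-disruption fluorescence.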

[13] = qHTS assay for environmental chemicals that activate the Aryl hydrocarbon Receptor (AhR) signaling pathway (AID 651777); settings: 1A2-DRE human hepatoma cells, luciferase, 24 h; stronger effect = higher value; note: % of control where 0% means no effect; nearly all actives have a fitted effect of over 15% in size
In short: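 Induction of CYP1A2 transcription through AhR is detected by luciferase in 1A2-DRE hepatoma cells. Compounds or DMSO act for 24 hr at 37 C before a 30 min One-Glo step at room temperature.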

[14] = biological target: Peroxisome proliferator-activated receptor alpha (Homo sapiens) (UniProt Q07869); assay: qHTS assay for small molecule agonists of the peroxisome proliferator-activated receptor alpha (PPARalpha) signaling pathway (AID 651778); settings: PathHunter PPARalpha complementation, chemiluminescence, 6 h; stronger effect = higher value; note: % of control where 0% means no effect
Sequence of Peroxisome proliferator-activated receptor alpha (Homo sapiens) (Q07869 whole entry, looked up): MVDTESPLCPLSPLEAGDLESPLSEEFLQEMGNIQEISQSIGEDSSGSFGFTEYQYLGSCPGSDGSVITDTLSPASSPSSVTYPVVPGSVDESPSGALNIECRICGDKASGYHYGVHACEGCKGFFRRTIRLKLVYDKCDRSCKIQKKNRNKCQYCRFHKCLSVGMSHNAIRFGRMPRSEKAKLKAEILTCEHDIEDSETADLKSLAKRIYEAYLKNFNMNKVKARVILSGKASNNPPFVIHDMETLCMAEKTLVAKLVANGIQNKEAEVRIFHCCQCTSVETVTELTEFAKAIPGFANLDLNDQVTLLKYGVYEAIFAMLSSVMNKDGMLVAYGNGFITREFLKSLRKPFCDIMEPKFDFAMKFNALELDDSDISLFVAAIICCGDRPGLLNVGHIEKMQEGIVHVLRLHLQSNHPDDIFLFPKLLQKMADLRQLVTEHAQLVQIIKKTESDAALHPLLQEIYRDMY
In short: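 Chemiluminescence from complemented enzyme reported PPARalpha activation in cells after 6 hr of compound treatment at 37 C. The detection reagent was incubated for 60 min at room temperature, and compounds were scored as agonists.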

[15] = biological target: Nuclear receptor ROR-gamma (Homo sapiens) (UniProt P51449); assay: qHTS assay for small molecule antagonists of the retinoid-related orphan receptor gamma (ROR-gamma) signaling pathway (AID 651802);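 note: CHO cells with doxycycline-induced ROR-gamma expression; series mostly up to about 92 µM; % is set by controls: 0 for no effect and ±100 for the full control effect; nearly all actives have a fitted effect of over 60% in size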
Sequence of Nuclear receptor ROR-gamma (Homo sapiens) (P51449 whole entry, looked up): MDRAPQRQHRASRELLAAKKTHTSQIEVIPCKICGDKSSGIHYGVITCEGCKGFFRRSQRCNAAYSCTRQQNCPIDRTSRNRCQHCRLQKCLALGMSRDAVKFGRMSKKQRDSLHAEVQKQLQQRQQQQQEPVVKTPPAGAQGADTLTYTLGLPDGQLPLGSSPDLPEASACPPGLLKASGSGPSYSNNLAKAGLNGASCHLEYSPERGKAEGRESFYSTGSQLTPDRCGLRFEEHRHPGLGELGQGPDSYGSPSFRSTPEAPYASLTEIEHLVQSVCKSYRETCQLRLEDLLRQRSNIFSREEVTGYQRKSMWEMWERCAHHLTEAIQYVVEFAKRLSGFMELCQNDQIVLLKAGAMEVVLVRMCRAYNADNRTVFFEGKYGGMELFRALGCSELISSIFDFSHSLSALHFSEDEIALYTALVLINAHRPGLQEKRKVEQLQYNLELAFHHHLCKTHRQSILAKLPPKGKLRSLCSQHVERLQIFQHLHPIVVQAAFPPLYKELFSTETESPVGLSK
In short: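 Steps: cells dispensed; compound or DMSO transferred by pin tool; doxycycline added to induce the ROR response element-driven luciferase; plates held 16hr at 37C; ONE-Glo added and luminescence measured.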

[16] = qHTS assay for small molecule agonists of the antioxidant response element (ARE) signaling pathway measured by Nrf2-dependant transcriptional activity (AID 720636; active = well fitted curve in the direction sought with a large enough effect in the repeat runs; an effect the other way counts as inactive or inconclusive;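 note: HepG2 cells with an ARE-driven luciferase reporter; % of control where 0% means no effect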)
In short: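 We exposed ARE-luc HepG2 cells, seeded in assay medium with 1% dialyzed FBS and allowed 6 hr to adhere, to test compounds overnight (16 hr, 37 C) before measuring luciferase with ONE-Glo.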

[17] = qHTS assay for small molecule antagonists of the retinoid-related orphan receptor gamma (ROR-gamma) signaling pathway - cell viability counter screen (AID 720652; active = well fitted curve in the direction sought with a large enough effect in the repeat runs; an effect the other way counts as inactive or inconclusive;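 note: CHO reporter cells with doxycycline-induced ROR-gamma expression; series mostly up to about 92 µM; compound exposure lasted 16 hr before ATP read; % is set by controls: 0 for no effect and ±100 for the full control effect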)
In short: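 Steps: seed CHO cells bearing TET-inducible ROR and ROR response element-luciferase; rest 5 hr at 37 C; add compound, then doxycycline; incubate 16 hr; add CellTiter-Glo and read luminescence as ATP-based viability.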

[18] = qHTS assay for small molecule agonists of the antioxidant response element (ARE) signaling pathway measured by Nrf2-dependant transcriptional activity - cell viability counter screen (AID 720653; active = well fitted curve in the direction sought with a large enough effect in the repeat runs; an effect the other way counts as inactive or inconclusive; note: % is set by controls: 0 for no effect and ±100 for the full control effect); settings: ARE-bla HepG2 viability, CellTiter-Glo ATP luminescence, 16 h; stronger effect = lower value
In short: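 Cytotoxicity counter screen: intracellular ATP quantified by CellTiter-Glo luminescence in the same ARE-bla HepG2 plates, after 16 h compound exposure and a 2 h beta-lactamase substrate step.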

[19] = qHTS assay for cell viability of HEK293 cells (AID 743288); settings: ATP luminescence (CellTiter-Glo), 18 h, stronger effect = lower value; note: % is set by controls: 0 for no effect and ±100 for the full control effect; nearly all actives have a fitted effect of over 50% in size
In short: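 Steps: plate 2,000 parental HEK293 cells per well; incubate ≥5 h, 37 C; add compounds in DMSO; incubate 18 h, 37 C; add CellTiter-Glo; wait 30 min at room temperature; read luminescence.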

[20] = qHTS assay for cell viability of the p53RE-bla HCT-116 cell line (AID 743292); note: % is set by controls: 0 for no effect and ±100 for the full control effect; nearly all actives have a fitted effect of over 55% in size
In short: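 In this qHTS counter-screen, metabolically competent p53RE-bla HCT-116 cells were counted via their ATP content. Compounds were applied for 16 h at 37 C and luciferase-coupled luminescence was measured.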

CO[C@H]1/C=C/O[C@@]2(C)Oc3c(C)c(O)c4c(O)c(c(/C=N/N5CCN(C)CC5)c(O)c4c3C2=O)NC(=O)/C(C)=C\C=C\[C@H](C)[C@H](O)[C@@H](C)[C@@H](O)[C@@H](C)[C@H](OC(C)=O)[C@@H]1C
91.2%: max response [1]
active: Potency [10] 54.5 µM
inactive: outcome [2] | outcome [3] | outcome [4] | outcome [5] | max response [7] -24.8% and 0.888% | activity change % (negative = inhibition) [8] 4.86% and -12.3% | outcome [9] | activation [11] -10.4% and -9.54% | activation [12] -0.981% and -2.03% | activation [13] 0.185% and -0.0706% | max response [14] -9.67% and -6.67% | outcome [15] | outcome [16] | outcome [17] | max response [18] -3.19% and -26% | max response [19] -14.9% and -19.1% | outcome [20]
12.2% and 0.217%: max response [6]
